Data taken from PubChem BioAssay AID463173 (ICCB-Longwood Screening Facility, Harvard Medical School, 2010).
About 1,700 (3.3%) of roughly 52,000 compounds were called active. Rule as the data show it: active = survival mostly below about 52% (no sharp cut-off); inactive = mostly above about 56%. The sample as a whole holds a higher share of actives than the screen did.

The molecules below were run on Wild type (assay: growth inhibition of S. aureus wild type versus tarO mutant, primary screen, teichoic acid synthesis inhibitors, RN4220, OD600 (AID 463173)). Conditions: S. aureus RN4220 wild type/DeltatarO growth, OD600, 18 h, active compounds read low, screened at 18.75 µg/mL (by protocol).

Row | Compound | survival
1 | Cc1ccc(-n2nc(C)c3nc(CCC(=O)Nc4ccc(F)cc4)c(=O)n(C)c32)cc1 | 80% (inactive)
2 | CCCCNC(=O)CSc1nc2cc3c(cc2c(=O)n1CCCC(=O)NCCc1ccc(OC)c(OC)c1)OCO3 | 129% (inactive)
3 | CCc1cccc(C)c1NC(=O)c1cc(S(=O)(=O)N2CCN(c3ccccc3)CC2)ccc1F | 73% (inactive)
4 | COC(=O)c1c(NC(=O)COc2cccc(C(F)(F)F)c2)sc2c1CCCC2 | 72% (inactive)
5 | COc1ccc(/C=C\C(=O)NC2CC(=O)N(c3ccccc3)C2)cc1OC (centres undefined) | 134% (inactive)
6 | COc1ccccc1CNC(=O)Cn1c(=O)nc(-c2ccccc2)c2ccccc21 | 67% (inactive)
7 | CSc1ccc(CNC(=O)c2ccc3c(c2)N(C)C(=O)C2CCCCN32)cc1 (centres undefined) | 83% (inactive)
8 | CN(C(=O)CSc1nc2ccc(NC(=O)c3cccs3)cc2s1)c1ccccc1 | 77% (inactive)
9 | Cc1oc2ncnc(N3CCOCC3)c2c1C(=O)N1CCN(c2cccc(C(F)(F)F)c2)CC1 | -6% (active)
10 | COc1ccccc1NC(=O)CCCc1nnc2n(C)c(=O)c3sccc3n12 | 97% (inactive)
11 | O=C(COC(=O)CCCC1=NS(=O)(=O)c2ccccc2N1)Nc1ccc(Br)cc1 | 81% (inactive)
12 | Cc1ccc2nc(N3CCN(c4cccc(Cl)c4)CC3)c(-n3nc(C)cc3C)nc2c1 | 3% (active)
13 | CCn1c(=O)c2cc(C(=O)N(C)c3cc(C)ccc3C)sc2c2ccccc21 | 125% (inactive)
14 | COc1ccc(C2=C(Nc3ccc(C)cc3C)c3ccccc3C2=O)cc1 | 76% (inactive)
15 | CCCC(=O)N(c1ccc2oc3c(c2c1)CCCC3)S(=O)(=O)c1cc(C)ccc1C | 61% (inactive)
16 | O=C1CC2C(=O)NCCN2C(=NC(=O)c2ccc(Cl)cc2)N1 (centres undefined) | 100% (inactive)
17 | Cc1ccc(NC(=O)Cc2c(C(=O)O)c(C)cn2C)cc1Cl | 87% (inactive)
18 | CN(C)c1ncnc(Cl)c1N | 101% (inactive)
19 | Cc1ccc2nc(-c3ccc(Cl)c(NC(=O)c4ccc(Br)o4)c3)oc2c1 | 69% (inactive)
20 | CCCCn1c(C)nc2ccccc21 | 99% (inactive)
21 | COC(=O)c1ccc([C@H]2Nc3ccc(S(=O)(=O)Nc4cccc(C)c4)cc3[C@H]3C=CC[C@H]32)cc1 | 68% (inactive)
22 | Cc1nc2nc(C)c(NS(=O)(=O)c3ccc(F)cc3)c(=O)n2[nH]1 | 81% (inactive)
23 | CCOc1c(CC2C(=O)Nc3ccc(Br)cc32)cccc1OC (centres undefined) | 99% (inactive)

Row | Compound | survival
24 | COc1ccc(-n2ccnc(NCc3cccs3)c2=O)cc1 | -3% (active)
25 | Cc1ccc(OCC(=O)Nc2cccc(OCc3cc(=O)n4cccc(C)c4n3)c2)cc1C | 124% (inactive)
26 | Cn1cc(CN(C(=O)Nc2ccccc2)C2CCCCC2)c2ccccc21 | -1% (active)
27 | O=S1(=O)c2ccccc2N(Cc2ccc(Cl)cc2)c2ccccc21 | 129% (inactive)
28 | COc1ccc(N2CCN(C(=O)c3ccc(CS(=O)(=O)c4ccc(Br)cc4)o3)CC2)cc1 | 132% (inactive)
29 | CCCn1c(NCc2ccccc2F)nc2ccccc21 | 89% (inactive)
30 | COc1ccc2c(c1)-c1nc(NC(=O)c3ccc(C)cc3)sc1CC2 | 14% (active)
31 | CCC(=O)N1CCc2cc(S(=O)(=O)NCCC(=O)Nc3cc(C)ccc3OC)ccc21 | 117% (inactive)
32 | CC(=O)Nc1ccc(S(=O)(=O)Nc2ccc(-c3cn4c(C)csc4n3)cc2)cc1 | 69% (inactive)
33 | CCOC(=O)c1c(C)[nH]c(C)c1S(=O)(=O)N1CCC(C(=O)NCc2ccc(F)cc2)CC1 | 1% (active)
34 | Cc1ccc(-c2cc(C(=O)Oc3ccc(C#N)cc3)no2)cc1 | 88% (inactive)
35 | O=C(Cc1ccc(F)cc1)NC1CC(=O)N(c2ccccc2)C1 (centres undefined) | 72% (inactive)
36 | O=C(NCc1ccccn1)c1cc2n(n1)C(C(F)(F)F)CC(c1ccco1)N2 (centres undefined) | 108% (inactive)
37 | Cc1ccccc1CNC(=O)c1ccc(CSc2nc3cccnc3n2Cc2ccccc2)cc1 | 47% (inactive)
38 | c1ccc(-n2ncc3c(NC4CCCC4)ncnc32)cc1 | 121% (inactive)
39 | CCCn1c(NCc2ccccc2C)nc2ccccc21 | 95% (inactive)
40 | COc1ccccc1C(=O)Nc1ccccc1OCc1cc(=O)n2ccccc2n1 | 92% (inactive)
41 | O=C(CSc1nc2ccccc2nc1Cc1ccc(Cl)cc1)NCCc1ccccc1 | 69% (inactive)
42 | O=C(CC1(O)C(=O)N(Cc2ccccc2)c2ccc(Br)cc21)c1ccccc1 (centres undefined) | 30% (inactive)
43 | COc1ccc(CNc2nc3c(-c4cccc(F)c4)nnn3c3ccccc23)cc1 | 86% (inactive)
44 | Cc1coc2c(C)c3oc(=O)c(CC(=O)NCCc4ccc(Cl)cc4)c(C)c3cc12 | 99% (inactive)
45 | Cc1cccc(Cn2c(COc3ccc(Cl)cc3)nc3ccccc32)c1 | 61% (inactive)
46 | Cc1ccc(Nc2c3c(nc4ccccc24)CCC3)cc1F | 2% (active)

Row | Compound | survival
47 | COc1ccc(NC(=O)NC2COc3ccccc3C2)c(OC)c1 (centres undefined) | 88% (inactive)
48 | COc1ccc(N=Nc2c(N)n[nH]c2N)cc1 | 2% (active)
49 | O=C(c1cc(-c2cccc(Cl)c2)on1)N1CCN(c2ccccc2)CC1 | 4% (active)
50 | CCCCNC(=O)CSc1c2c(nc3ccc(Cl)cc13)CCCC2 | 66% (inactive)
51 | CCOc1ccc(CCNC(=O)c2ccc3c(c2)N(Cc2ccccc2F)C(=O)c2ccccc2S3=O)cc1OCC (centres undefined) | 84% (inactive)
52 | Cc1cccc(-n2c(Cc3ccccc3)nnc2SCc2nc(-c3cccs3)no2)c1 | 63% (inactive)
53 | O=C(CCc1ccccc1)NCc1nc2cccnc2n1Cc1ccc(F)cc1 | -6% (active)
54 | CCCCNc1cc(N2CCN(C3CCCCC3)CC2)c2noc3c2c1C(=O)c1ccccc1-3 | -1% (active)
55 | COC(=O)c1ccc(Cl)cc1NC(=O)N(Cc1ccc(C)o1)C1CCN(C(C)=O)CC1 | 76% (inactive)
56 | COc1ccccc1Cn1cc(C(=O)c2ccc(C)cc2)c(=O)c2cc3c(cc21)OCCO3 | 83% (inactive)
57 | Cc1ccccc1CSc1nc(-c2cccc(F)c2)nc2c1Cc1c(CO)cnc(C)c1O2 | 85% (inactive)
58 | CC1CCN(S(=O)(=O)c2ccc3nc(NCc4ccccc4)ccc3c2)CC1 | 131% (inactive)
59 | CCCn1c2ccccc2c2cnn(CC(=O)NCCc3ccc(C)cc3)c(=O)c21 | 121% (inactive)
60 | CCOc1ccccc1NC(=O)c1ccc(F)c(S(=O)(=O)NCc2ccc3c(c2)OCO3)c1 | 63% (inactive)
61 | Cc1ccccc1NC(=O)CSc1ncc2c(n1)-c1ccccc1N(C)S2(=O)=O | 99% (inactive)
62 | CCOc1ccccc1NC(=O)NCCn1c(=O)oc2ccc(C)cc21 | 79% (inactive)
63 | O=c1c2sc3ccccc3c2n(Cc2cccc(Cl)c2)c(=O)n1Cc1ccco1 | 68% (inactive)
64 | COc1cc(Cl)c(NC(=O)CN(C)S(=O)(=O)c2ccc3c(c2)CCCC(=O)N3)c(OC)c1 | 59% (inactive)
65 | CCCCC(=O)Nc1ccc(NC(=O)C2CC2)nc1 | 101% (inactive)
66 | COC(=O)C(C)Sc1nc2c([nH]c3ccccc32)c(=O)n1-c1ccc(OC)cc1 (centres undefined) | 75% (inactive)
67 | COc1ccc(CNC(=O)c2cc3cc4ccc(C)cc4nc3o2)cc1 | 88% (inactive)
68 | CCN(CC)C(=O)c1sc2c(c1C)c(=O)n(-c1ccc(C)c(C)c1)c(=O)n2Cc1cc(=O)n2c(C)cccc2n1 | 22% (inactive)
69 | Cc1ccc2nc(-c3ccc(C)s3)c(Nc3ccc4c(c3)OCCO4)n2c1 | 83% (inactive)

Row | Compound | survival
70 | Cc1ccc2oc3c(c(=O)c2c1)C(c1cccc(O)c1)N(Cc1ccccc1Cl)C3=O (centres undefined) | 82% (inactive)
71 | Fc1ccc(Nc2c(-c3ccccn3)nc3ccc(Cl)cn23)cc1 | 73% (inactive)
72 | O=C1CC(c2nc3ccccc3n2CCCCOc2ccccc2)CN1c1ccccc1Cl (centres undefined) | 61% (inactive)
73 | O=C(COCc1cc(-c2ccco2)on1)Nc1cc(Cl)ccc1O | -2% (active)
74 | CCCCCCn1c(CNC(=O)c2ccccc2)nc2ccccc21 | 91% (inactive)
75 | COc1cc(C2CC(=O)Nc3c2c(=O)[nH]c2ncnn32)ccc1O (centres undefined) | 77% (inactive)
76 | O=C(Nc1ccccc1C(F)(F)F)C1CCN(S(=O)(=O)c2ccccc2)CC1 | 72% (inactive)
77 | O=C(CSc1nnc(Cn2nnc3ccccc32)o1)N(Cc1ccc(Cl)cc1)c1ccccc1 | 141% (inactive)
78 | CCOC(=O)Cn1c(=O)n(CC2CCCO2)c2nc(-c3cccc(C)c3)nc(C(N)=O)c21 (centres undefined) | 55% (inactive)
79 | CC(C)CCN(Cc1ccco1)C(=O)c1cc2c(s1)-c1ccccc1OC2 | 7% (active)
80 | CN(C)S(=O)(=O)Nc1ccc(-c2cn3ccsc3n2)cc1 | 14% (active)
81 | CC(C)c1ccc(Nc2c(-c3ccco3)nc3ccccn23)cc1 | 33% (inactive)
82 | Fc1ccc(-c2nc(-c3cccs3)c(-c3cccs3)[nH]2)cc1 | 79% (inactive)
83 | COc1ccc2c(c1)-c1nc(NC(=O)c3ccccc3F)sc1CC2 | -1% (active)
84 | Cc1cccc(Nc2nc3nonc3nc2N/N=C\c2cccs2)c1C | 96% (inactive)
85 | Cc1cccc(-n2c(SCC(=O)Nc3ccc(C)c(C)c3)nc3n[nH]c(C)c3c2=N)c1 | 76% (inactive)
86 | CCOC(=O)c1c(Nc2ccc(OC)cc2)nnc(-c2ccccc2)c1-c1ccccc1 | 5% (active)
87 | O=C(CN1C(=O)CSC1=O)N1CCCCC1 | 97% (inactive)
88 | CC(C)(C)c1cc(-c2ccccc2)n[nH]1 | 132% (inactive)
89 | CCSc1nc2ccccc2c(OCc2cc(C(=O)OC)ccc2OC)c1C(=O)OC | -15% (active)
